Source: PubChem BioAssay (NCATS)
Records with an inconclusive call do not appear. The source made the active and inactive calls. Calls come from the whole dose curve; as a rule, active = well fitted cell-killing curve with a large enough effect; inconclusive = small, poorly fitted or top-dose-only effect, or effect the other way; inactive = flat fitted curve, though single readings scatter. Where a SMILES comes first, the peptide text is derived from it. [ ]: non-standard residue; d: D form.

Columns and labels:
Experiment in all cases: Primary qHTS to identify gynecologic anti-cancer compounds using libraries of approved drugs and bioactive compounds (AID 1345084); note: nearly all actives have a fitted effect of over 55% in size
[1] = test system: CAOV3; conditions: Gynecologic cancer cell panel viability, ATPlite luminescence, 48 h; series mostly up to 57.5 µM
Procedure, shortened: (§1)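 Luminescence from the ATPlite ATP-monitoring reagent indicates viable cell number; lower signal means cytotoxicity. Cells received compound 16 h after seeding and were exposed for 48 h across five concentrations.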

[2] = test system: CASKI; conditions: Gynecologic cancer cell panel viability, ATPlite luminescence, 48 h; series mostly up to 57.5 µM
Procedure, shortened: as §1

[3] = test system: Es-2; conditions: Gynecologic cancer cell panel viability, ATPlite luminescence, 48 h; series mostly up to 57.5 µM
Procedure, shortened: as §1

[4] = test system: HeLa; conditions: Gynecologic cancer cell panel viability, ATPlite luminescence, 48 h; series mostly up to 57.5 µM
Procedure, shortened: as §1

[5] = test system: Hek293T; conditions: Gynecologic cancer cell panel viability, ATPlite luminescence, 48 h, control line for the selectivity index; series mostly up to 57.5 µM
Procedure, shortened: as §1

[6] = test system: JEG-3; conditions: Gynecologic cancer cell panel viability, ATPlite luminescence, 48 h; series mostly up to 57.5 µM
Procedure, shortened: as §1

[7] = test system: OV90; conditions: Gynecologic cancer cell panel viability, ATPlite luminescence, 48 h; series mostly up to 57.5 µM
Procedure, shortened: as §1

[8] = test system: PA-1; conditions: Gynecologic cancer cell panel viability, ATPlite luminescence, 48 h; series mostly up to 57.5 µM
Procedure, shortened: as §1

[9] = test system: SKOV3; conditions: Gynecologic cancer cell panel viability, ATPlite luminescence, 48 h; series mostly up to 57.5 µM
Procedure, shortened: as §1

[10] = test system: Tov-21-G; conditions: Gynecologic cancer cell panel viability, ATPlite luminescence, 48 h; series mostly up to 57.5 µM
Procedure, shortened: as §1

[11] = test system: Tov112D; conditions: Gynecologic cancer cell panel viability, ATPlite luminescence, 48 h; series mostly up to 57.5 µM
Procedure, shortened: as §1
% is set by controls: 0 for no effect and ±100 for the full control effect.

COc1ccc(/C=C/C(=O)O[C@@H]2[C@@H](OC(C)=O)[C@@H](OC(C)=O)[C@H](O[C@H]3[C@@H]4C=CO[C@@H](O[C@@H]5O[C@H](CO)[C@@H](O)[C@H](O)[C@H]5O)[C@@H]4[C@@]4(CO)O[C@@H]34)O[C@H]2C)cc1O
inactive: Potency [1] | Potency [2] | Potency [3] | Potency [4] | Potency [5] | Potency [6] | Potency [7] | Potency [8] | Potency [9] | Potency [10] | Potency [11]

COC1CC(OC2CCC3(C)C(=CCC4C3CCC3(C)C(C(C)O)CCC43O)C2)OC(C)C1OC1OC(C)C(OC2OC(COC3OC(COC4OC(CO)C(O)C(O)C4O)C(O)C(O)C3O)C(O)C(O)C2O)C(OC)C1O (stereo unspecified)
inactive: activity change, negative = cytotoxicity [1] 2.24% [at 11.6 µM] | activity change, negative = cytotoxicity [2] 16.9% [at 11.6 µM] | activity change, negative = cytotoxicity [3] 1.08% [at 11.6 µM] | activity change, negative = cytotoxicity [4] -2.66% [at 11.6 µM] | activity change, negative = cytotoxicity [5] -3% [at 11.6 µM] | activity change, negative = cytotoxicity [6] -1.13% [at 11.6 µM] | activity change, negative = cytotoxicity [7] 3.31% [at 11.6 µM] | activity change, negative = cytotoxicity [8] 5.02% [at 11.6 µM] | activity change, negative = cytotoxicity [9] 0% [at 11.6 µM] | activity change, negative = cytotoxicity [10] -5.94% [at 11.6 µM] | activity change, negative = cytotoxicity [11] -0.956% [at 11.6 µM]

CC(=O)O[C@H]1CC[C@@]2(CI)C(=CC[C@@H]3[C@@H]2CC[C@]2(C)[C@@H]([C@H](C)CCCC(C)C)CC[C@@H]32)C1
inactive: activity change, negative = cytotoxicity [1] 9.25% [at 11.6 µM] | activity change, negative = cytotoxicity [2] -2.47% [at 11.6 µM] | activity change, negative = cytotoxicity [3] -1.33% [at 11.6 µM] | activity change, negative = cytotoxicity [4] 10.9% [at 11.6 µM] | activity change, negative = cytotoxicity [5] 4.14% [at 11.6 µM] | activity change, negative = cytotoxicity [6] -2.55% [at 11.6 µM] | activity change, negative = cytotoxicity [7] -2.38% [at 11.6 µM] | activity change, negative = cytotoxicity [8] 22.4% [at 11.6 µM] | activity change, negative = cytotoxicity [9] 5.27% [at 11.6 µM] | activity change, negative = cytotoxicity [10] 10.3% [at 11.6 µM] | activity change, negative = cytotoxicity [11] 11.8% [at 11.6 µM]

CC(C)C(C#N)O[C@@H]1O[C@H](CO[C@@H]2OC[C@](O)(CO)[C@H]2O)[C@@H](O)[C@H](O)[C@H]1O (stereo partly specified)
inactive: Potency [1] | Potency [2] | Potency [3] | Potency [4] | Potency [5] | Potency [6] | Potency [7] | Potency [8] | Potency [9] | Potency [10] | Potency [11]

CC1=C2C=C(CO)C(CO)CCC2(C)CCC1=O (stereo unspecified)
inactive: Potency [1] | Potency [2] | Potency [3] | Potency [4] | Potency [5] | Potency [6] | Potency [7] | Potency [8] | Potency [9] | Potency [10] | Potency [11]

CC(=O)N[C@H](Cc1ccc(O)cc1)C(=O)N[C@H](CCCN=C(N)N)C(=O)N[C@H](Cc1ccccc1)C(N)=O (Ac-[dY]-[dR]-[dF]-NH2)
inactive: Potency [1] | Potency [2] | Potency [3] | Potency [4] | Potency [5] | Potency [6] | Potency [7] | Potency [8] | Potency [9] | Potency [10] | Potency [11]

Cc1c(-c2ccnn2C)cc(C(=O)NCc2ccc(S(C)(=O)=O)cn2)c(=O)n1-c1cccc(C(F)(F)F)c1
inactive: Potency [1] | Potency [2] | Potency [3] | Potency [4] | Potency [5] | Potency [6] | Potency [7] | Potency [8] | Potency [9] | Potency [10] | Potency [11]

CC(=O)Oc1cc2c(s1)CCN([C@H](C(=O)C1CC1)c1ccccc1F)C2
inactive: Potency [1] | Potency [2] | Potency [3] | Potency [4] | Potency [5] | Potency [6] | Potency [7] | Potency [8] | Potency [9] | Potency [10] | Potency [11]

CCC1CC2C(C)=CC3CCCCC3C2(C)C2(OC(=O)C(C)(O)OC2=O)O1 (stereo unspecified)
inactive: Potency [1] | Potency [2] | Potency [3] | Potency [4] | Potency [5] | Potency [6] | Potency [7] | Potency [8] | Potency [9] | Potency [10] | Potency [11]

CC(=O)OC[C@]1(O)[C@H]2[C@H](OC(=O)CC(C)C)OC=C(CO[C@@H]3O[C@H](CO)[C@@H](O)[C@H](O)[C@H]3O)[C@H]2C[C@@H]1O
inactive: Potency [1] | Potency [2] | Potency [3] | Potency [4] | Potency [5] | Potency [6] | Potency [7] | Potency [8] | Potency [9] | Potency [10] | Potency [11]

C[C@@H]1C[C@H](O[C@@H]2O[C@H](CO[C@@H]3OC[C@](O)(CO)[C@H]3O)[C@@H](O)[C@H](O)[C@H]2O)CC(C)(C)[C@H]1/C=C/[C@@H](C)O
inactive: Potency [1] | Potency [2] | Potency [3] | Potency [4] | Potency [5] | Potency [6] | Potency [7] | Potency [8] | Potency [9] | Potency [10] | Potency [11]

COc1ccc(C2=CC(=O)OC2Cc2ccc(O)cc2)c(O)c1 (stereo unspecified)
inactive: Potency [1] | Potency [2] | Potency [3] | Potency [4] | Potency [5] | Potency [6] | Potency [7] | Potency [8] | Potency [9] | Potency [10] | Potency [11]

CC(NC(=O)CC(=O)O)c1nc2ccccc2c(=O)[nH]1 (stereo unspecified)
inactive: Potency [1] | Potency [2] | Potency [3] | Potency [4] | Potency [5] | Potency [6] | Potency [7] | Potency [8] | Potency [9] | Potency [10] | Potency [11]

C/C(=C\CO)CC/C=C(\C)C(=O)O[C@H]1[C@H](OC2OC=C(C(=O)O)C3CCC(C)(O)C23)O[C@H](CO)[C@@H](O)[C@@H]1O (stereo partly specified)
inactive: Potency [1] | Potency [2] | Potency [3] | Potency [4] | Potency [5] | Potency [6] | Potency [7] | Potency [8] | Potency [9] | Potency [10] | Potency [11]

C[C@]1(O)CC[C@@H]2C(C(=O)O)=CO[C@@H](O[C@@H]3O[C@H](COC(=O)c4ccc(O)cc4)[C@@H](O)[C@H](O)[C@H]3O)[C@@H]21
inactive: Potency [1] | Potency [2] | Potency [3] | Potency [4] | Potency [5] | Potency [6] | Potency [7] | Potency [8] | Potency [9] | Potency [10] | Potency [11]

CCC(CC)n1ccc2c(C(=O)NCc3c(C)cc(C)[nH]c3=O)cc(C#N)cc21
inactive: Potency [1] | Potency [2] | Potency [3] | Potency [4] | Potency [5] | Potency [6] | Potency [7] | Potency [8] | Potency [9] | Potency [10] | Potency [11]
